Reference: PMC11062922 (Nature Chemical Biology, 2023)
Read-outs that look alike come from different tables or passages of the source.

Key:
[1] = test system: AAK1; parameters: species or system human, MV4-11 + K-562 + COLO205 + SK-N-BE2 + OVCAR-8; settings: read-out: apparent Kd, n = 1
[2] = test system: CLK1; parameters: species or system human, MV4-11 + K-562 + COLO205 + SK-N-BE2 + OVCAR-8; settings: read-out: apparent Kd, n = 1
[3] = test system: CLK4; parameters: species or system human, MV4-11 + K-562 + COLO205 + SK-N-BE2 + OVCAR-8; settings: read-out: apparent Kd, n = 1
[4] = test system: GSK3A; parameters: species or system human, MV4-11 + K-562 + COLO205 + SK-N-BE2 + OVCAR-8; settings: read-out: apparent Kd, n = 1
[5] = test system: GSK3B; parameters: species or system human, MV4-11 + K-562 + COLO205 + SK-N-BE2 + OVCAR-8; settings: read-out: apparent Kd, n = 1
[6] = test system: MELK; parameters: species or system human, MV4-11 + K-562 + COLO205 + SK-N-BE2 + OVCAR-8; settings: read-out: apparent Kd, n = 1
[7] = test system: NUAK1; parameters: species or system human, MV4-11 + K-562 + COLO205 + SK-N-BE2 + OVCAR-8; settings: read-out: apparent Kd, n = 1
[8] = target: Q6ZSR9 (human, UniProt Q6ZSR9); parameters: species or system MV4-11 + K-562 + COLO205 + SK-N-BE2 + OVCAR-8; settings: read-out: apparent Kd, n = 1
[9] = test system: BMP2K; parameters: species or system human, MV4-11 + K-562 + COLO205 + SK-N-BE2 + OVCAR-8; settings: read-out: apparent Kd, n = 1
[10] = test system: RET; parameters: species or system human, MV4-11 + K-562 + COLO205 + SK-N-BE2 + OVCAR-8; settings: read-out: apparent Kd, n = 1
[11] = test system: CSNK2A1;CSNK2A3; parameters: species or system human, MV4-11 + K-562 + COLO205 + SK-N-BE2 + OVCAR-8; settings: read-out: apparent Kd, n = 1
[12] = test system: CSNK2A2; parameters: species or system human, MV4-11 + K-562 + COLO205 + SK-N-BE2 + OVCAR-8; settings: read-out: apparent Kd, n = 1
[13] = test system: GAK; parameters: species or system human, MV4-11 + K-562 + COLO205 + SK-N-BE2 + OVCAR-8; settings: read-out: apparent Kd; compound concentrations:100 nM and 1000 nM (sheet 'Samples'); n = 1
[14] = test system: SIK2; parameters: species or system human, MV4-11 + K-562 + COLO205 + SK-N-BE2 + OVCAR-8; settings: read-out: apparent Kd; compound concentrations:100 nM and 1000 nM (sheet 'Samples'); n = 1
[15] = test system: FLT4; parameters: species or system human, MV4-11 + K-562 + COLO205 + SK-N-BE2 + OVCAR-8; settings: read-out: apparent Kd, n = 1
[16] = test system: PAK4; parameters: species or system human, MV4-11 + K-562 + COLO205 + SK-N-BE2 + OVCAR-8; settings: read-out: apparent Kd; compound concentrations:100 nM and 1000 nM (sheet 'Samples'); n = 1
[17] = test system: PKN1; parameters: species or system human, MV4-11 + K-562 + COLO205 + SK-N-BE2 + OVCAR-8; settings: read-out: apparent Kd; compound concentrations:100 nM and 1000 nM (sheet 'Samples'); n = 1
[18] = test system: PKN3; parameters: species or system human, MV4-11 + K-562 + COLO205 + SK-N-BE2 + OVCAR-8; settings: read-out: apparent Kd; compound concentrations:100 nM and 1000 nM (sheet 'Samples'); n = 1
[19] = test system: PRKAG1; parameters: species or system human, MV4-11 + K-562 + COLO205 + SK-N-BE2 + OVCAR-8; settings: read-out: apparent Kd; compound concentrations:100 nM and 1000 nM (sheet 'Samples'); n = 1
[20] = compound concentrations:100 nM and 1000 nM (sheet 'Samples')

Chain of Q6ZSR9 (Q6ZSR9 whole entry, looked up): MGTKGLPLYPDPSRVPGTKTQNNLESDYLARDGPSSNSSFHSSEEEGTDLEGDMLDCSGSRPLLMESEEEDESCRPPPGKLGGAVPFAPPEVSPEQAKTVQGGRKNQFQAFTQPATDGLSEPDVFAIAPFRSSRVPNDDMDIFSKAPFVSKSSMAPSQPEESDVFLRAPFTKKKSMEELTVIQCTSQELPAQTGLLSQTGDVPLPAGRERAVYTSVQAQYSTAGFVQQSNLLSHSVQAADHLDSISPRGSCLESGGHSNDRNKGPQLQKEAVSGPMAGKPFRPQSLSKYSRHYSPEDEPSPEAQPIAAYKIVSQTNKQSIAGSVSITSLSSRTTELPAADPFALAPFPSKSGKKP

c1cnn2ncc(-c3ccnc(Nc4ccc5c(c4)OCCO5)n3)c2c1 [GW806290X]
potency estimated from few doses ([1]; compound concentrations: 100 nM and 1000 nM (sheet 'Samples'), CATDS: 2.3873616537329799E-2): 1080 nM | potency estimated from few doses ([2]; compound concentrations: 100 nM and 1000 nM (sheet 'Samples'), CATDS: 6.6494036250362598E-2): 106 nM | potency estimated from few doses ([3]; compound concentrations: 100 nM and 1000 nM (sheet 'Samples'), CATDS: 9.8127081360261201E-2): 57.2 nM | potency estimated from few doses ([4]; compound concentrations: 100 nM and 1000 nM (sheet 'Samples'), CATDS: 3.86716280658417E-2): 308 nM | potency estimated from few doses ([5]; compound concentrations: 100 nM and 1000 nM (sheet 'Samples'), CATDS: 6.1886578646693099E-2): 121 nM | potency estimated from few doses ([6]; compound concentrations: 100 nM and 1000 nM (sheet 'Samples'), CATDS: 1.9268078616401899E-2): 2360 nM | potency estimated from few doses ([7]; compound concentrations: 100 nM and 1000 nM (sheet 'Samples'), CATDS: 2.7516933063414101E-2): 713 nM | potency estimated from few doses ([8]; compound concentrations: 100 nM and 1000 nM (sheet 'Samples'), CATDS: 2.3514563204250299E-2): 1130 nM

CS(=O)(=O)Nc1ccc(-c2ccnc3[nH]ccc23)cc1 [GSK993273A]
potency estimated from few doses [1, 20]: 1890 nM | potency estimated from few doses [9, 20]: 2000 nM | potency estimated from few doses [2, 20]: 1110 nM | potency estimated from few doses [3, 20]: 1440 nM | potency estimated from few doses [8, 20]: 2010 nM

COc1ccc(Nc2nccc(-c3ccc(NC(=O)c4cc5cc(F)ccc5[nH]4)cc3)n2)cc1 [GSK1229496A]
potency estimated from few doses ([1]; compound concentrations: 100 nM and 1000 nM (sheet 'Samples'), CATDS: 0.25032000609497101): 1830 nM

CNc1cc(-c2ccc3c(N)n[nH]c3c2)nc(N)n1 [GSK2224810A]
potency estimated from few doses [1, 20]: 781 nM | potency estimated from few doses [9, 20]: 1040 nM | potency estimated from few doses [2, 20]: 314 nM | potency estimated from few doses [3, 20]: 154 nM | potency estimated from few doses [6, 20]: 898 nM | potency estimated from few doses [8, 20]: 687 nM | potency estimated from few doses [10, 20]: 1070 nM

CC(C)Oc1ccc2c(-c3ccnc(Nc4ccc(N5CCN(C)CC5)cc4)n3)cnn2n1 [GW696155X]
potency estimated from few doses [1, 20]: 35.4 nM | potency estimated from few doses [9, 20]: 344 nM | potency estimated from few doses [3, 20]: 1570 nM | potency estimated from few doses [11, 20]: 416 nM | potency estimated from few doses [12, 20]: 201 nM | potency estimated from few doses [13]: 454 nM | potency estimated from few doses [7, 20]: 1030 nM | potency estimated from few doses [8, 20]: 39.6 nM | potency estimated from few doses [14]: 781 nM

CC(C)Nc1cc(-c2ccc3c(N)n[nH]c3c2)nc(N)n1 [GSK2221681A]
potency estimated from few doses [1, 20]: 149 nM | potency estimated from few doses [9, 20]: 947 nM | potency estimated from few doses [3, 20]: 1550 nM | potency estimated from few doses [6, 20]: 1130 nM | potency estimated from few doses [8, 20]: 220 nM

CS(=O)(=O)CCn1c(=O)c(Oc2ccc(F)cc2F)cc2cnc(NC3CCOCC3)nc21 [RO5027956-000]
potency estimated from few doses [1, 20]: 968 nM | potency estimated from few doses [9, 20]: 1020 nM | potency estimated from few doses [2, 20]: 1120 nM | potency estimated from few doses [3, 20]: 1240 nM | potency estimated from few doses [11, 20]: 1100 nM | potency estimated from few doses [12, 20]: 1530 nM | potency estimated from few doses [15, 20]: 1390 nM | potency estimated from few doses [13]: 422 nM | potency estimated from few doses [4, 20]: 592 nM | potency estimated from few doses [5, 20]: 601 nM | potency estimated from few doses [16]: 1270 nM | potency estimated from few doses [17]: 1540 nM | potency estimated from few doses [18]: 1230 nM | potency estimated from few doses [19]: 812 nM | potency estimated from few doses [8, 20]: 932 nM | potency estimated from few doses [10, 20]: 823 nM | potency estimated from few doses [14]: 1100 nM

CS(=O)(=O)Nc1cccc(-c2ccc3c(NC(=O)C4CC4)n[nH]c3c2)c1 [SB-742864]
potency estimated from few doses ([1]; compound concentrations: 100 nM and 1000 nM (sheet 'Samples'), CATDS: 0.116591298752119): 1410 nM | potency estimated from few doses ([9]; compound concentrations: 100 nM and 1000 nM (sheet 'Samples'), CATDS: 0.11349645370011199): 1510 nM | potency estimated from few doses ([8]; compound concentrations: 100 nM and 1000 nM (sheet 'Samples'), CATDS: 0.100041705724795): 2110 nM

O=C1N=C(NCCCc2ccccc2)S/C1=C\c1ccc2ncccc2c1 [RO4493941-000]
potency estimated from few doses ([1]; compound concentrations: 100 nM and 1000 nM (sheet 'Samples'), CATDS: 6.7611203009870793E-2): 1120 nM | potency estimated from few doses ([2]; compound concentrations: 100 nM and 1000 nM (sheet 'Samples'), CATDS: 8.49411754848379E-2): 528 nM | potency estimated from few doses ([3]; compound concentrations: 100 nM and 1000 nM (sheet 'Samples'), CATDS: 0.15877377246004401): 105 nM | potency estimated from few doses ([11]; compound concentrations: 100 nM and 1000 nM (sheet 'Samples'), CATDS: 0.35522502931524602): 22 nM | potency estimated from few doses ([12]; compound concentrations: 100 nM and 1000 nM (sheet 'Samples'), CATDS: 0.347313618598384): 22.8 nM | potency estimated from few doses ([8]; compound concentrations: 100 nM and 1000 nM (sheet 'Samples'), CATDS: 7.1931032695021699E-2): 898 nM

COc1ccc(-c2cc3c(N)ncnc3o2)cc1 [GW642138X]
potency estimated from few doses ([1]; compound concentrations: 100 nM and 1000 nM (sheet 'Samples'), CATDS: 9.3740609603759906E-2): 2100 nM

NS(=O)(=O)c1ccc(NC=C2C(=O)Nc3ccc4ncsc4c32)cc1 [GW589933X]
potency estimated from few doses ([1]; compound concentrations: 100 nM and 1000 nM (sheet 'Samples'), CATDS: 2.8569630231133399E-2): 376 nM | potency estimated from few doses ([9]; compound concentrations: 100 nM and 1000 nM (sheet 'Samples'), CATDS: 4.4159404649836601E-2): 151 nM | potency estimated from few doses ([2]; compound concentrations: 100 nM and 1000 nM (sheet 'Samples'), CATDS: 1.74105303489548E-2): 1590 nM | potency estimated from few doses ([3]; compound concentrations: 100 nM and 1000 nM (sheet 'Samples'), CATDS: 2.0435296344387299E-2): 913 nM | potency estimated from few doses ([11]; compound concentrations: 100 nM and 1000 nM (sheet 'Samples'), CATDS: 2.5198594058055201E-2): 510 nM | potency estimated from few doses ([12]; compound concentrations: 100 nM and 1000 nM (sheet 'Samples'), CATDS: 3.3899738232558103E-2): 257 nM | potency estimated from few doses ([15]; compound concentrations: 100 nM and 1000 nM (sheet 'Samples'), CATDS: 2.0623462365067999E-2): 888 nM | potency estimated from few doses ([4]; compound concentrations: 100 nM and 1000 nM (sheet 'Samples'), CATDS: 1.8552119857048799E-2): 1250 nM | potency estimated from few doses ([6]; compound concentrations: 100 nM and 1000 nM (sheet 'Samples'), CATDS: 1.7288492944947598E-2): 1630 nM | potency estimated from few doses ([8]; compound concentrations: 100 nM and 1000 nM (sheet 'Samples'), CATDS: 4.56646208861472E-2): 141 nM | potency estimated from few doses ([10]; compound concentrations: 100 nM and 1000 nM (sheet 'Samples'), CATDS: 1.8914319657445101E-2): 1170 nM

Cc1occc1-c1nc(N)c(OC[C@@H](N)Cc2c[nH]c3ccccc23)cc1-c1cc2c(C)n[nH]c2cn1 [GSK1660450B]
potency estimated from few doses [1, 20]: 1070 nM | potency estimated from few doses [2, 20]: 339 nM | potency estimated from few doses [3, 20]: 441 nM | potency estimated from few doses [13]: 38.2 nM | potency estimated from few doses [4, 20]: 273 nM | potency estimated from few doses [5, 20]: 62.6 nM | potency estimated from few doses [17]: 87.6 nM | potency estimated from few doses [18]: 845 nM | potency estimated from few doses [8, 20]: 1670 nM | potency estimated from few doses [14]: 427 nM
